Reference: PubChem BioAssay (NCATS)
“And” between values parts separate entries of the source, which are not always exact repeats. Equal entries are not always repeated. Records with an inconclusive call do not appear. The source made the active and inactive calls. Unless noted, the call rests on the fitted dose curve; in most records, active means well fitted curve in the direction sought with a large enough effect; inconclusive means small, poorly fitted or top-dose-only effect, or another doubt; inactive means no such curve, though single readings can be large; an effect the other way counts as inactive or inconclusive.

Tests used:
[1] = Cell Viability - Hek293 (AID 427;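 active means compounds whose dose-response curve shows a full or clear partial loss of cell viability, called from curve shape rather than a numeric limit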;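 further: potency means the concentration at half of the fitted maximal effect; cells exposed to compound for 40 hours at 37 °C before reading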); conditions: qHTS
Summary of the method: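 Luminescent ATP content (CellTiter-Glo, 20 min at room temperature) was measured after a 40 hr, 37 °C compound exposure of HEK293 cells. AC50 values came from Hill-equation fits of qHTS concentration-response data normalized to DMSO and 100 uM tamoxifen.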

[2] = Cell Viability - MRC5 (AID 434; calls by dose curve;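 further: potency means the concentration at half of the fitted maximal effect; potency reflects cytotoxicity seen as loss of intracellular ATP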); conditions: MRC5 lung fibroblast viability, qHTS
Summary of the method: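 MRC5 normal human lung fibroblasts, 1500 cells/well, exposed to compound for 40 hr at 37 C. Cellular ATP was read by CellTiter-Glo luminescence; data normalized to DMSO and 100 uM tamoxifen, with AC50 from Hill fits.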

[3] = Cell Viability - SK-N-SH (AID 435; calls by dose curve;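 further: potency means the concentration at half of the fitted maximal effect; compound exposure lasted 40 h at 37 °C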); conditions: SK-N-SH neuroblastoma cell viability qHTS
Summary of the method: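 Cells seeded at 1500 per well and incubated 5 hr at 37 °C. Compound added, then 40 hr at 37 °C. CellTiter-Glo added, 20 min at room temperature, luminescence read.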

[4] = Cell Viability - N2a (AID 540); conditions: N2a mouse neuroblastoma cell viability; activity change, negative = cytotoxicity: at 92.2 µM (top of the series);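 further: plate controls were DMSO alone for no effect and tamoxifen control for full effect; nearly all actives have a fitted effect of over 45% in size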
Summary of the method: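 Mouse neuroblastoma N2a cells, 1500/well, exposed to compounds 40 h at 37 °C in complete medium. Viability measured as cellular ATP by CellTiter-Glo luminescence; AC50 from Hill fits of concentration-response.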

[5] = Cell Viability - Mesenchymal (AID 546); conditions: mesenchymal cells viability, qHTS; activity change, negative = cytotoxicity: at 91.7 µM (top of the series);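 further: cells exposed to compound for 40 hours before reading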
Summary of the method: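 Human kidney mesenchymal cells from normal renal glomeruli, 1000 cells/well, rested 5 hr at 37 °C, then treated 40 hr at 37 °C in complete medium. Cellular ATP read by CellTiter-Glo luminescence; AC50 from Hill-equation fits.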

[6] = Cellular Toxicity (caspase-3) Jurkat (AID 655); conditions: Jurkat caspase-3 activation, luminescence, DMSO = 0%, tamoxifen = 100%; at 92.2 µM (top of the series);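 further: cells exposed to compound for 16 h at 37 °C before reading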
Summary of the method: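 Caspase 3/7 activation is scored as increased luminescence in Jurkat cells cultured with compound for 16 hours in complete medium. AC50 values come from Hill fits of qHTS concentration-response data normalized to DMSO and 100 uM tamoxifen controls.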

[7] = Cellular Toxicity (caspase-3) HUV-EC-C (AID 656); conditions: HUV-EC-C cells, caspase-3 activation (apoptosis), vehicle = 0, 100 µM tamoxifen = 100%; series mostly up to 92.2 µM
Summary of the method: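 Read-out: luminescence proportional to caspase 3/7 activity, measured 20 min after adding Caspase-Glo 3/7 reagent. Cells (HUV-EC-C) had received compound for 16 hr at 37°C. Increases relative to DMSO and 100 uM tamoxifen gave concentration-response AC50 values.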

[8] = Cellular Toxicity (caspase-3) SHSY5Y (AID 657); conditions: SH-SY5Y caspase-3 activation, DMSO zero, 10 µM staurosporine = 100%; series mostly up to 91.7 µM
Summary of the method: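 Cells plated and incubated 5 h at 37 °C, dosed over a concentration range, incubated 16 h, then given Caspase-Glo 3/7 reagent for 1 h at room temperature before luminescence reading. Staurosporine (10 uM) defined full stimulation.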

[9] = Cellular Toxicity (caspase-3) MRC-5 (AID 659); conditions: MRC-5 cells, luminescence, normalized: DMSO 0%, 10 µM staurosporine 100%; series mostly up to 91.7 µM
Summary of the method: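 MRC-5 human normal lung fibroblasts, 1500 cells/well, treated 16 h at 37 °C in complete medium. Caspase 3/7 measured by Caspase-Glo luminescence after 1 h at room temperature. Normalized to DMSO and 10 uM staurosporine; AC50 from Hill fit.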

[10] = Cellular Toxicity (caspase-3) Mesangial (AID 660); conditions: mesangial cells, normalized: DMSO 0%, 100 µM tamoxifen 100%; series mostly up to 91.7 µM
Summary of the method: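 Human renal glomerular mesangial cells, 1000/well, 5 h at 37 C before 16 h compound treatment. Caspase-Glo 3/7 luminescence after 20 min; normalized to DMSO and 100 uM tamoxifen, AC50 from Hill fit.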

[11] = Cellular Toxicity (caspase-3) H-4-II-E (AID 663); conditions: H-4-II-E rat hepatoma; Potency: caspase-3 activation; series mostly up to 92.2 µM;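 further: cells exposed to compound for 16 hr before readout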
Summary of the method: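 Rat hepatoma H-4-II-E cells (1500/well) plated 5 hr, then exposed to compound titrations for 16 hr at 37 °C. Caspase-Glo 3/7 luminescence read after 20 min at RT; data normalized to DMSO and 100 uM tamoxifen, AC50 from Hill fits.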

[12] = Cellular Toxicity (caspase-3) Hek293 (AID 664); conditions: HEK293 caspase-3 activation, DMSO = 0%, 100 µM tamoxifen = 100%; series mostly up to 92.2 µM;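 further: cells exposed to compound for 16 h at 37 °C before readout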
Summary of the method: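 HEK293 cells in complete medium treated 16 h at 37 °C, then Caspase-Glo 3/7 luminescence read after 20 min at room temperature. Normalized to DMSO and 100 uM tamoxifen; AC50 from Hill fit of concentration-response.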

[13] = Cellular Toxicity (caspase-3) N2a (AID 665); conditions: N2a cells, luminescence, normalized: DMSO 0%, 10 µM staurosporine 100%; series mostly up to 92.2 µM;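 further: compound exposure lasted 16 h at 37 °C before readout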
Summary of the method: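 Mouse N2a neuroblastoma cells, 1500 per well, treated 16 h at 37 °C in complete medium; caspase-3/7 activity by Caspase-Glo luminescence after 1 h. Normalized to DMSO and 10 uM staurosporine; AC50 from Hill fits.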

[14] = Cellular Toxicity (caspase-3) NIH 3T3 (AID 666); conditions: NIH 3T3 caspase-3 activation, apoptosis/toxicity, 0% DMSO, 100% is 100 µM tamoxifen; series mostly up to 92.2 µM;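 further: caspase signal read after 16 h compound exposure; 0% = DMSO basal and 100% = 100 µM tamoxifen stimulation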
Summary of the method: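 Mouse NIH 3T3 fibroblasts (1000/well) treated 16 h at 37 C; caspase-3/7 activity measured by Caspase-Glo 3/7 luminescence after 20 min. Normalized to DMSO and 100 uM tamoxifen; AC50 from Hill fits.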

[15] = Cellular Toxicity (caspase-3) Renal Proximal Tubule (AID 667); conditions: renal proximal tubule cells, primary cells freshly taken from rat, solvent-only wells 0%, staurosporine 100%; series mostly up to 91.7 µM;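 further: cells exposed to compound for 16 hours at 37 °C before detection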
Summary of the method: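 In qHTS format, rat primary proximal tubule cells seeded at 1000 per well are exposed to compounds for 16 hours at 37 °C. An increase in Caspase-Glo 3/7 luminescence indicates caspase activation.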

[16] = Cell Viability - LYMP2-001 (AID 921); conditions: LYMP2-001 lymphoblastoid cell viability; series mostly up to 92.2 µM;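 further: cells exposed to compound for 24 h at 37 °C; 0% = DMSO only and full inhibition = tetraoctylammonium bromide control wells; nearly all actives have a fitted effect of over 70% in size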
Summary of the method: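 qHTS, 1536-well; lymphoblastoid cells, 24 hr compound, 37 C; ATP by CellTiter-Glo, 30 min RT; luminescence; Hill-fit AC50.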

[17] = MultiTox-Fluor Cytotoxicity Assay - LYMP1-001 - Dead Cells (AID 946); conditions: LYMP1-001 lymphoblastoid cells, dead-cell protease fluorescence; series mostly up to 92.2 µM
Summary of the method: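 Cytotoxicity as increased dead-cell protease fluorescence (bis-AAF-R110, 485/520 nm), read 60 min after MultiTox-Fluor reagent. Human lymphoblastoid line exposed 16 h; Hill-fitted AC50, with DMSO as 0% and 15 uM tetraoctylammonium bromide as 100%.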

[18] = Cell Viability - LYMP1-002 - Assay at 16 hr (AID 948); conditions: LYMP1-002 lymphoblastoid cell viability; series mostly up to 92.2 µM;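 further: 0% = DMSO alone and full effect = 92 µM tetraoctylammonium bromide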
Summary of the method: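 Acute cytotoxicity is scored as a concentration-dependent fall in intracellular ATP in a human lymphoblastoid line (LYMP1-002) after 16 hr compound exposure at 37 C, measured by luciferase luminescence.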

[19] = biological target: Peroxisome proliferator-activated receptor gamma (Homo sapiens) (UniProt P37231); experiment: qHTS assay for small molecule agonists of peroxisome proliferator-activated receptor gamma signaling (AID 588536; active means well fitted curve in the direction sought with a large enough effect in the signal ratio, with a control signal flat, not every such curve was filed as active; the % refers to the signal ratio;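 further: 0% = DMSO basal wells and 100% = rosiglitazone at 2 µM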); conditions: HEK293 PPARg-UAS-bla, beta-lactamase ratio, 16 h, percent of rosiglitazone response, DMSO as zero; series mostly up to 76.7 µM
Summary of the method: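 Ratiometric blue/green fluorescence (405 nm excitation; 460 and 530 nm emission) from CCF4-loaded HEK293 reporter cells serves as signal. Exposure to test compounds lasts 16 h at 37 C in medium containing 1% charcoal/dextran-treated serum.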

[20] = qHTS assay for small molecule activators of the p53 signaling pathway (AID 651743; active means well fitted activation curve with a large enough effect in the signal ratio, not every such curve was filed as active; the % refers to the signal ratio; further: % of control where 0% means no effect); conditions: HCT-116 p53RE-bla, beta-lactamase FRET ratio, 16 h; activation: stronger effect = higher value
Summary of the method: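 p53RE-bla HCT-116 cells carrying a beta-lactamase reporter under p53 response elements were exposed to compounds for 16 hours at 37 C. Reporter activity read as fluorescence after 2 hours at room temperature with LiveBLAzer B/G FRET substrate.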

Peroxisome proliferator-activated receptor gamma (Homo sapiens), sequence (P37231 whole entry, looked up): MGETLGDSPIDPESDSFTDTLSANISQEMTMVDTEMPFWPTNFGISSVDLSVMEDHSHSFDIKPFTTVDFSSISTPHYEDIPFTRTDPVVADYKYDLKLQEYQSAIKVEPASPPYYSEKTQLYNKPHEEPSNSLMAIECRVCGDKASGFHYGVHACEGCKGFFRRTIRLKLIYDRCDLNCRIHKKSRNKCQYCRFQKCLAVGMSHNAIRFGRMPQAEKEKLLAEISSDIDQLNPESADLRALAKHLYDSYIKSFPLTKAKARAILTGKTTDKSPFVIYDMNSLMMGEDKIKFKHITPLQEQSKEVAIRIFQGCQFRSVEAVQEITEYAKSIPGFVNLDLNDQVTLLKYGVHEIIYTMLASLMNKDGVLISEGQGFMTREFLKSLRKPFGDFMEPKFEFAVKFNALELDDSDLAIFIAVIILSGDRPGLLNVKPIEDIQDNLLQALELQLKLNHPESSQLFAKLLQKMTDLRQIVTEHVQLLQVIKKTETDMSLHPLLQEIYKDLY

O=C(O)c1ccccc1
inactive: Potency [1] > 92 µM | Potency [2] > 92 µM | Potency [3] > 92 µM | activity change, negative = cytotoxicity [4] 6.89% | activity change, negative = cytotoxicity [5] 4.89% | caspase-3 activation [6] 0.102% | outcome [7] | outcome [8] | outcome [9] | outcome [10] | Potency [11] | outcome [12] | outcome [13] | outcome [14] | outcome [15] | Potency [16] | Potency [17] | Potency [18] | outcome [19] | activation [20] 7.69%

C=CC(C)(CCC=C(C)C)OC(C)=O (configuration not stated)
inactive: outcome [19] | activation [20] -1.51%

CCCCCCCCCCCCCC(=O)O
inactive: Potency [1] > 92 µM | Potency [2] > 92 µM | Potency [3] > 92 µM | activity change, negative = cytotoxicity [4] -4.4% | activity change, negative = cytotoxicity [5] 1.41% | caspase-3 activation [6] -2.86% | outcome [7] | outcome [8] | outcome [9] | outcome [10] | Potency [11] | outcome [12] | outcome [13] | outcome [14] | outcome [15] | Potency [16] | Potency [17] | Potency [18] | outcome [19] | activation [20] -1.59% and 5.08%

COc1cc(/C=C/c2ccccc2)oc(=O)c1
inactive: Potency [1] > 92 µM | Potency [2] > 92 µM | Potency [3] > 92 µM | activity change, negative = cytotoxicity [4] 1.71% | activity change, negative = cytotoxicity [5] -9.29% | caspase-3 activation [6] -4.56% | outcome [7] | outcome [8] | outcome [9] | outcome [10] | Potency [11] | outcome [12] | outcome [13] | outcome [14] | outcome [15] | Potency [16] | Potency [17] | Potency [18] | outcome [19] | activation [20] -4.84%

C=C(C)C1CC=C(C)C(O)C1 (configuration not stated)
inactive: Potency [1] > 92 µM | Potency [2] > 92 µM | Potency [3] > 92 µM | activity change, negative = cytotoxicity [4] -0.158% | activity change, negative = cytotoxicity [5] 2.7% | caspase-3 activation [6] -2.18% | outcome [7] | outcome [8] | outcome [9] | outcome [10] | Potency [11] | outcome [12] | outcome [13] | outcome [14] | outcome [15] | Potency [16] | Potency [17] | Potency [18] | outcome [19] | activation [20] -1.04%
